Here are results for 96 compounds from PubChem BioAssay AID1347075 (National Center for Advancing Translational Sciences (NCATS), 2019).

Among all 400,000 compounds or so, about 5,500 (1.4%) were called active. About 9% were inconclusive and are not listed. Calls follow the shape of the dose curve; as a rule, active = well fitted cell-killing curve with a large enough effect; inconclusive = small, poorly fitted or top-dose-only effect, or effect the other way; inactive = flat fitted curve, though single readings scatter. Shown is part of a subset that was picked to be rich in actives. Where a call stands in place of a potency, no number is given.
Potency is read from the fitted curve at half-maximal effect.

A short description of this experiment: qHTS assay for MDR1-selective chemotherapeutics: Primary screen using the parental adenocarcinoma cell KB-3-1. Also: nearly all actives have a fitted effect of over 60% in size. Conditions: KB-3-1 viability, CellTiter-Glo ATP luminescence, 72 h; series mostly up to 46.1 µM. An outline of the steps: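 Parental KB-3-1 viability, qHTS format: 72 h compound exposure, 37 °C; CellTiter-Glo; media-only wells and DMSO plates as controls; concentration-effect fits on corrected data.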
Background: In qHTS, concentration-response curves come from the screen itself.
As for `CCC(C(=O)Nc1cc(OC)ccc1OC)n1c(=O)c(C(F)(F)F)nc2ccccc21` (stereo unspecified), the Potency result is “inactive”.
Next, `COc1ccccc1CNC(=O)CCCn1c(=O)c2ccccc2n(CC(=O)Nc2ccc(C)cc2Cl)c1=O`: “inactive”; `N#CCSc1nc(-c2ccccc2)nc2ccc(F)cc12`: “inactive”; `Cc1ccc(NC(=O)COC(=O)C2CC2)cc1S(=O)(=O)N1CCOCC1`: “inactive”.
Next, `CC1CCCCN1S(=O)(=O)c1ccc(C(=O)Nc2nnc(-c3cccs3)o2)cc1` (stereo unspecified): 9.2 µM (active); `CCOc1ccc(C(NC(=O)c2cc(OC)c(OC)c(OC)c2)c2cc(Cl)c3cccnc3c2O)cc1` (stereo unspecified): “inactive”; `COc1ccc(Cl)cc1NC(=O)CN(C)C(=O)c1ccc2n[nH]nc2c1`: “inactive”.
Next, `COc1ccc(Cl)cc1NC(=O)CSc1nc(-c2cccs2)cc(C(F)(F)F)n1`: “inactive”; `CCCCC(=O)NC(c1ccc(OC)c(OC)c1)c1ccc2cccnc2c1O` (stereo unspecified): 5.8 µM (active).
Regarding `Brc1ccccc1/C=N/Nc1nc2ccccc2o1`, the Potency result was “inactive”.
Next, `Cc1cccc2c(=O)cc(CSc3ccccc3NC(=O)C(C)C)[nH]c12`: “inactive”; `Cc1c(CN2CCC(CO)(CCOc3ccccc3)CC2)[nH]c2ccc(Cl)cc12`: 14.6 µM (active); `CCOc1cc(C2C(C(=O)OC)=C(C)NC3=C2C(=O)c2ccccc23)ccc1O` (stereo unspecified): “inactive”.
With `Cc1nnc(NC(=O)CSc2nccn2-c2cccc(C)c2C)s1`, the Potency is 3.66 µM (active).
In the case of `COc1ccc(CCNc2ncnc3c2cnn3-c2ccc(C)cc2)cc1` it was “inactive”.
Regarding `Cc1c(/C=N\NC(=O)c2cc3ccccc3o2)c2ccccc2n1C`, the Potency was 8.2 µM (active).
In the case of `Cc1cc(C)c2oc(C(=O)Nc3ccc(S(=O)(=O)N(C)c4ccccc4)cc3)cc(=O)c2c1` it was “inactive”.
As to `COc1ccc2sc(-c3ccc(S(C)(=O)=O)cc3)c(C#Cc3cncn3C)c2c1`, the Potency entry is “inactive”.
Next, `COc1ccc(CCNC(=O)c2cc3cccc4c3n2CC(C)S4)c(OC)c1OC` (stereo unspecified): “inactive”; `COc1ccccc1N1CCN(c2ccc(=O)n(CC(=O)NCc3ccc(OC(C)C)cc3)n2)CC1`: “inactive”; `CCc1cc2c(N3CCN(c4nnc(CC)s4)CC3)ncnc2s1`: 9.2 µM (active).
In the case of `CNC(=O)C(NC(=O)c1ccccc1)=C(C)C` it was “inactive”.
Next, `Cc1ccc(C(=O)N2CCCC(c3ccccc3)=N2)cc1`: “inactive”.
For the compound `Cc1cccc(NS(=O)(=O)c2ccc(-c3cnc(C4CC4)o3)cc2)c1`, the Potency was 1.46 µM (active).
In the case of `Cc1ccc(S(=O)(=O)CCC(=O)OCC(=O)N(C)Cc2ccccc2)cc1` it was “inactive”.
In the case of `Cc1ccc(OCC(=O)OCc2cc(=O)n3nc(C4CC4)sc3n2)cc1` it was “inactive”; in that of `CCOc1cc(/C=C(\C#N)c2nc(-c3cccs3)c(NC(C)=O)s2)ccc1O`, 8.2 µM (active); in that of `O=C(CO/N=C/c1ccccc1O)NNC(=O)c1ccccc1Cl`, “inactive”.
In the case of `Cc1ccc2oc(C(=O)Nc3ccc(S(=O)(=O)N4CCCCCC4)cc3)cc(=O)c2c1` it was “inactive”; in that of `CCc1ccc2oc(-c3ccc(C)c(NC(=O)/C=C/c4ccco4)c3)nc2c1`, “inactive”; in that of `COc1cc2[nH]c(=O)n(Cc3ccc(C(=O)NCc4ccc(C)cc4)cc3)c(=O)c2cc1OC`, “inactive”.
For the compound `COc1cc(OC)cc(C(=O)NC(C(=O)N2CCC2)C(C)C)c1` (stereo unspecified), the Potency entry is “inactive”.
Next, `Cc1c(Nc2cc(N3CCCC(C)C3)c3nonc3c2[N+](=O)[O-])c(=O)n(-c2ccccc2)n1C` (stereo unspecified): “inactive”.
With `O=c1cc(COc2cccc(C(F)(F)F)c2)nc2sc3c(n12)CCCC3`, the Potency result is “inactive”.
In the case of `COCCNC(=O)c1ccc(S(=O)(=O)c2ccc(Cl)cc2)c(NC(C)=O)c1`, the Potency entry is “inactive”.
In the case of `COc1ccccc1NC(=O)C1=C(C)Nc2nc3ccccc3n2C1c1cccs1` (stereo unspecified) it was 3.26 µM (active); in that of `O=C1CCC[C@@H]2C[C@@]3(C[C@@H]4CCN1[C@H]24)Nc1ccccc1NC3=NCc1ccccc1`, “inactive”; in that of `COc1ccccc1CN1CCC(CNC(=O)c2cnn(-c3ccccc3Cl)c2C2CCN(C(=O)OC(C)(C)C)CC2)CC1`, “inactive”.
For the compound `COc1ccccc1NC(=O)C(=O)c1cc(C)n(-c2ccccc2F)c1C`, the Potency entry is “inactive”.
Turning to `CC(OC(=O)CN1C(=O)c2ccccc2C1=O)C(=O)c1ccccc1` (stereo unspecified), the Potency entry was “inactive”.
Next, `CCCCn1cc(S(=O)(=O)c2ccc(OCC)cc2)c(=O)c2cc(OC)c(OC)cc21`: “inactive”; `CC(Sc1nnc2c(n1)C1CCC2(C)C1(C)C)C(=O)Nc1ccccc1` (stereo unspecified): “inactive”.
Regarding `CCOC(=O)C1CCN(C(c2ccc(F)cc2)c2sc3nc(-c4ccco4)nn3c2O)CC1` (stereo unspecified), the Potency entry was “inactive”.
Turning to `C=CCn1nc(C(=O)OCC)cc1-c1sc(NC(=O)c2ccccc2)nc1C`, the Potency result was “inactive”.
`O=C(Nc1ccc(S(=O)(=O)N2CCc3ccccc3C2)cc1)c1ccccc1`: the Potency was 18.4 µM (active).
`COc1ccc(CCNc2ncnc3onc(-c4ccc(Cl)cc4)c23)c(OC)c1`: the Potency entry was “inactive”.
In the case of `COc1cc(OC)cc(C(=O)N[C@H](C(=O)Nc2nc3ccccc3[nH]2)C(C)C)c1` it was 1.64 µM (active); in that of `O=C(Nc1ccccc1F)c1ccc(S(=O)(=O)N2CCCCCC2)cc1`, “inactive”.
On to `COc1cc2ccccc2cc1C(=O)Nc1cccc(-c2nc3ccccc3o2)c1`, for which the Potency result is “inactive”.
In the case of `O=C(NN=Cc1ccccc1O)NN=Cc1ccccc1O` it was 14.6 µM (active); in that of `COc1ccc(N2CCN(C(=O)C3CCCN(C(=O)c4cc5sccc5n4C)C3)CC2)cc1` (stereo unspecified), “inactive”.
In the case of `CCOc1cc(NC(=O)Nc2ccccc2)c(OCC)cc1NC(=O)CC` it was “inactive”; in that of `Cc1ccc(N2CCN(C(=S)Nc3cc(C)ccn3)CC2)cc1`, “inactive”; in that of `O=C(NCc1ccc2c(c1)OCO2)c1cc([N+](=O)[O-])ccc1N1CCOCC1`, 5.17 µM (active).
In the case of `Cc1ccc(C(=O)N/C(=C/c2ccc(-c3cccc([N+](=O)[O-])c3)o2)C(=O)NCCCN(C)C)cc1` it was “inactive”.
`O=C1O/C(=C\c2ccc(O)cc2)C(O)=C1c1ccc(O)cc1`: the Potency entry is “inactive”.
In the case of `CCn1c(=O)c(=O)n(CC)c2cc(S(=O)(=O)N3CCc4ccccc43)ccc21` it was 20.6 µM (active).
Next, `O=C(Cn1cnc2c(cnn2-c2ccc(F)cc2)c1=O)NCCc1ccccc1`: “inactive”; `Cc1ccc(C(=O)Cn2cccn2)cc1`: “inactive”.
Next, `Cc1ccc(C)c(Cn2c(C)c(CNCc3ccc(F)cc3)c(C(=O)O)c2C)c1`: “inactive”; `Clc1ccc(C[n+]2cc(-c3ccccc3)n3c2CCC3)cc1`: 7.31 µM (active).
For `CCOC(=O)c1nnn(CC(=O)NC(=O)Nc2ccccc2F)c1C(=O)OCC`, the Potency entry is “inactive”.
In the case of `Cc1ccc(S(=O)(=O)c2nc(-c3cccs3)oc2N2CCCCC2)cc1` it was “inactive”.
Next, `Cc1cc(C)cc(-n2ccnc2SCC(=O)Nc2nc3ccccc3s2)c1`: “inactive”; `COc1ccc(O)c(/C=N/N=C/c2cccc([N+](=O)[O-])c2)c1`: “inactive”.
For the compound `Cc1ccc(-c2cc(C(=O)N/N=C/C=C/c3ccccc3)n[nH]2)o1`, the Potency result is “inactive”.
Next, `CCN1CCC(N(Cc2ccc(F)cc2)C(=O)Nc2cc(C)ccc2C)CC1`: “inactive”; `CC12CCC(C(=O)N(NC(=O)c3ccccc3O)C1=O)C2(C)C` (stereo unspecified): 16.4 µM (active); `NC(=O)C1CCN(c2cc(-c3ccc4c(c3)OCCCO4)ncn2)CC1`: “inactive”.
For the compound `CC(C)C(=O)Nc1cccc(NC(=O)c2ccc([N+](=O)[O-])cc2Cl)c1`, the Potency entry is “inactive”.
In the case of `CCOC(=O)c1ccc(NC(=O)CCS(=O)(=O)c2ccc3c(c2)oc(=O)n3C)cc1` it was “inactive”; in that of `Cc1cccc(N2CCN(C(=O)c3ccc4c(c3)CCN4S(=O)(=O)c3ccccc3)CC2)c1C`, 23.1 µM (active).
With `Oc1ccc(Br)cc1C1C=C(c2ccc3c(c2)OCO3)NC(c2ccc(Cl)cc2)N1` (stereo unspecified), the Potency entry was “inactive”.
In the case of `COc1ccc(CC(=O)Nc2ccc(-c3nc4ccccc4s3)c(C)c2)cc1` it was “inactive”.
Next, `CCOC(=O)c1ccc(N2C(=O)c3n[nH]c(-c4ccco4)c3C2c2ccc(O)cc2)cc1` (stereo unspecified): “inactive”; `Cc1ccc(Cl)cc1NC(=O)CSc1nccn1C`: “inactive”.
Next, `COc1cc(/C=N/O)cc(Br)c1OCc1cccc(Cl)c1`: 14.6 µM (active).
With `COc1ccc2ncc3c(-c4ccc(C)c(C)c4)nn(CC(=O)NC4CCCC4)c3c2c1`, the Potency entry is “inactive”.
In the case of `CCn1c2c(c(=O)n3ncc(C(=O)N4CCN(c5ccccc5)CC4)c13)CN(Cc1ccc(OC)cc1)CC2` it was “inactive”; in that of `Cn1c(-c2ccccc2)c[n+]2c1CCCCC2`, “inactive”.
On to `Cc1cccc2sc(N(CCCN(C)C)C(=O)CCS(=O)(=O)c3ccccc3)nc12`, for which the Potency is 20.6 µM (active).
`Cc1ccc(C2CCN(C(=S)Nc3cccc(Cl)c3)C2)cc1` (stereo unspecified): the Potency entry was “inactive”.
Regarding `CCOC(=O)C/C(C)=N\Nc1ccc([N+](=O)[O-])cc1[N+](=O)[O-]`, the Potency result was “inactive”.
Next, `Cc1cc(C)n2ncc(C(=O)N3CCCC3)c2n1`: “inactive”.
In the case of `CNc1cncc(-c2cccc(C(=O)N3CCOCC3)c2)n1`, the Potency entry was “inactive”.
With `COc1ccccc1N1CCN(C(=O)c2cn(-c3ccccc3)nc2-c2cccnc2)CC1`, the Potency result is “inactive”.
In the case of `CNC(=O)c1ccsc1NC(=O)c1ccc(S(=O)(=O)N2CCc3ccccc32)cc1` it was “inactive”.
For the compound `Cc1ccc(CNC(=O)CCC(=O)N2Cc3ccccc3Oc3ncccc32)cc1`, the Potency result was “inactive”.
In the case of `COc1cc(OC)c(C2C=C(C(=O)O)Nc3ncnn32)cc1OC` (stereo unspecified) it was “inactive”.
In the case of `CC(=O)c1sc(N2C(=O)c3oc4ccccc4c(=O)c3C2c2ccc(C)cc2)nc1C` (stereo unspecified) it was “inactive”.
As for `CCOC(=O)c1cc(-c2sc(NC(=O)c3ccccc3)nc2C)n(CCO)n1`, the Potency result was “inactive”.
In the case of `CCOc1ccc(CCNC(=O)c2cc3c(=O)n(C)c4ccccc4c3n2C)cc1` it was “inactive”; in that of `CCC(C)(C)c1ccc(OCC(=O)N(C)C)c(C(C)(C)CC)c1`, 16.4 µM (active).
Take `CC1CN(C(=O)N2CCC(C(=O)NCc3ccco3)CC2)c2cc(Cl)ccc2O1` (stereo unspecified): the Potency entry was “inactive”.
In the case of `O=C(COC(=O)c1ccccc1O)NCc1ccco1` it was “inactive”.
With `COc1cc(OC)c(OC)cc1/C=C/c1nc2ccccc2c(=O)n1-c1ccc(Br)c(C)c1`, the Potency result is “inactive”.
